# Screening results from PubChem BioAssay.
# Only some compounds are listed: those with a hit (about 7% of all), similar ones and a draw of the others.
# ADAM17 inh: inhibitors of human ADAM17 | inhibition, % at 6.95 µM | 370,000 tested, 0.83% active | recombinant ADAM17, EDANS/DABCYL FRET peptide cleavage | AID 720648;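 active = inhibition above the mean of compounds lying between control limits plus 3 SD, set per campaign, cut at about 8.5% in these data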
# Target sequence (P78536 215-824 limits assumed): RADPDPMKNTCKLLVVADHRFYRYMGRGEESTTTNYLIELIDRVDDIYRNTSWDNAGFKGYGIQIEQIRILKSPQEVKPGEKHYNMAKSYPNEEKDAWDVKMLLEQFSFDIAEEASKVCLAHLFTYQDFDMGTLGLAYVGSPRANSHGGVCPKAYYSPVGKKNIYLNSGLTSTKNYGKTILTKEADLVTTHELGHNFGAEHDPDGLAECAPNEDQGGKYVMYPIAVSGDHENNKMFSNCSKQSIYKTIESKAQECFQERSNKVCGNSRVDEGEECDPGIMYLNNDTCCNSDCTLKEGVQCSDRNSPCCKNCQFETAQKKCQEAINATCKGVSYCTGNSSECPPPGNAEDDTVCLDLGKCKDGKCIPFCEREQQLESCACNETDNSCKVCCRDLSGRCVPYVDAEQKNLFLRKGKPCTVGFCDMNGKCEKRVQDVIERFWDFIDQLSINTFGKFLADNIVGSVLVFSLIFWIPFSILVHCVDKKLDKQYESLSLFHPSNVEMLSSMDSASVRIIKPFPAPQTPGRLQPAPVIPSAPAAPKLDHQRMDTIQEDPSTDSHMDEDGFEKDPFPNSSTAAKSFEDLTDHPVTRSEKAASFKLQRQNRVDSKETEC
# rCAG binder: r(CAG) repeat RNA binding | TO-PRO-1 dye displacement fluorescence | inhibition, % at 3 µM | 370,000 tested, 1.3% active | AID 651821;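 active = inhibition above the plate cutoff, the mean of all test compounds on that plate plus 3 SD, cut at about 35% in these data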;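 also: higher means more dye released from RNA so lower well fluorescence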
# NR3A LBD binder: NR3A (human) ligand-binding domain modulation; NR3A LBD differential scanning fluorimetry, Tm shift; 0% = protein alone, 100% = glycine-bound protein; Tm shift relative to glycine control, % at 25 µM; 340,000 tested, 2.5% active;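 active = melting temperature shift of at least 10% of the positive control shift, at one fixed dose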
# AHR activator: activates the human aryl hydrocarbon receptor; P35869; 320,000 tested, 2.5% active; activation, % at 5 µM; AHR-responsive luciferase reporter cells, luminescence; in the data active = activation above about 47%
# proKLK7 act: activates the human kallikrein-7 zymogen; 370,000 tested, 0.9% active; purified proKLK7, EDANS-DABCYL substrate fluorescence; 100% is mature enzyme control, 0% vehicle; P49862; activation, % at 7 µM;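 active = activation above the mean of all tested compounds plus 3 SD, computed per campaign excluding outliers beyond control limits, cut at about 13% in these data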
# ADAM10 inh: inhibits human ADAM10 | O14672 | recombinant ADAM10, EDANS/DABCYL FRET peptide cleavage, 3 h | inhibition, % at 7 µM | 370,000 tested, 0.62% active | AID 720582;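 active = inhibition above a per-campaign cutoff equal to the mean of compounds falling between control-based bounds plus 3 SD, cut at about 20% in these data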
# rCAG bind conf: r(CAG) RNA repeat binding, confirmation; shares compounds with rCAG binder; TO-PRO-1 dye displacement fluorescence; inhibition, % at 3 µM; 4,300 tested, 70% active; AID 652065;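 active = inhibition above a per-plate cutoff, the mean inhibition of sample wells plus 3 SD, cut at about 35% in these data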;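 also: loss of TO-PRO-1 fluorescence as compound displaces dye from 1x1 AA loop RNA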
# DNA CAG counter: DNA CAG dye complex inhibition counter-screen; shares compounds with rCAG binder; d(CAG) DNA oligo TO-PRO-1 dye displacement, fluorescence; inhibition, % at 3 µM; 4,300 tested, 94% active; AID 652068;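 active = inhibition above its plate's cutoff, the mean test-well inhibition plus 3 SD, cut at about 4.8% in these data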;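 also: hits displace the dye from DNA and so lower well fluorescence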
# dCAG dye DR: disrupts DNA CAG TO-PRO-1 complex in dose response; 250 tested, 20% active; DNA CAG/GTC duplex TO-PRO-1 dye displacement fluorescence; shares compounds with rCAG binder; AID 686960; IC50, µM; in the data active = IC50 below about 10 µM
# ADAM10 confirm: human ADAM10 inhibition, confirmation; shares compounds with ADAM10 inh; ADAM10 QFRET peptide cleavage, EDANS fluorescence; inhibition, % at 6.95 µM; 2,100 tested, 1% active;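 active = inhibition above about 20% chosen separately for each screening run, limit read from the data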
# ADAM17 counter: counter-screen for ADAM10 exosite inhibitors: inhibitors of human ADAM17; shares compounds with ADAM10 inh; ADAM17 QFRET peptide cleavage, EDANS fluorescence; AID 743214; inhibition, % at 6.95 µM; 2,100 tested, 0.5% active;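 active = mean triplicate inhibition above the solvent-only control wells' mean plus 3 SD, cut at about 12% in these data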
# ADAM10 ctr: inhibits human ADAM10 in ADAM17 exosite counter-screen; 2,900 tested, 47% active; shares compounds with ADAM17 inh; inhibition, % at 6.95 µM; recombinant ADAM10, EDANS/DABCYL FRET peptide cleavage, 3 h;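 active = mean inhibition over the triplicate runs exceeds the activity threshold set in the earlier primary screen, cut at about 20% in these data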
# ADAM17 confirm: human ADAM17 inhibition, confirmation | inhibition, % at 6.95 µM | shares compounds with ADAM17 inh | recombinant ADAM17, EDANS/DABCYL QFRET peptide cleavage | 2,900 tested, 65% active;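 active = mean inhibition across replicates above the hit cutoff set in the primary screen, cut at about 8.5% in these data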
# Numbers stand for hits; - = inactive; . = no result given.
SMILES,ADAM17 inh,rCAG binder,NR3A LBD binder,AHR activator,proKLK7 act,ADAM10 inh,rCAG bind conf,DNA CAG counter,ADAM10 confirm,ADAM17 counter,ADAM10 ctr,ADAM17 confirm,others
Cc1ccc(NC(=S)NC(CO)C(O)c2ccc([N+](=O)[O-])cc2)cc1 (stereo not given),-,-,-,-,-,-,.,.,.,.,.,.,
O=C(/C=C/c1ccc(O)c(O)c1)c1ccc(S(=O)(=O)N2CCCCCC2)cc1,18,46,23,-,-,34,48,26,-,-,27,17,
Cc1ccc(O)c(Cc2cc(C)cc(Cc3cc(C)ccc3O)c2O)c1,9.4,39.9,.,.,-,-,38.9,10.7,.,.,29.9,13.7,
N#Cc1ccc(C(=O)Nc2ccc([N+](=O)[O-])cc2)c(F)c1,-,-,-,-,-,-,.,.,.,.,.,.,
Cc1ccc(C2CC2C(=O)NNC(=S)Nc2cccc(Cl)c2)cc1 (stereo not given),22,52,11,-,-,39,51,19,-,-,24,11,
O=C(O)c1cccc(NC(=S)N/N=C/c2ccccc2OCc2ccc(Br)cc2)c1,-,80,-,-,-,23,85,55,-,-,.,.,
Cc1ccc(NC(=O)CCc2ccccc2)cc1C,-,-,.,.,-,-,.,.,.,.,.,.,
O=C(NC(=S)NNC(=O)c1cc2ccccc2cc1O)c1ccco1,9.3,67,11,-,-,-,53,17,.,.,-,-,
O=C1/C(=C\c2ccc(O)c(O)c2)SC(=S)N1Cc1ccccc1,8.9,64.0,29.2,.,-,23.0,68.6,38.4,-,-,35.6,20.9,
O=C(O)c1ccccc1NS(=O)(=O)c1ccc(NNC(=S)Nc2ccc(OC(F)F)cc2)c([N+](=O)[O-])c1,11,101,-,.,-,24,95,80,-,-,-,12,
Cc1ccc(O)c(N=Cc2cc(Cc3ccccc3)cc([N+](=O)[O-])c2O)c1,18.7,45.8,-,.,-,37.6,-,16.2,-,-,21.6,-,
COc1ccc(-c2nn(-c3ccccc3)cc2/C=N/NC(=O)c2cccc(S(=O)(=O)Nc3ccccc3Cl)c2)cc1,9.2,59,22,-,-,-,55,29,.,.,-,-,
O=C(NNC(=O)c1ccncc1)Nc1ccc([N+](=O)[O-])cc1,-,-,-,-,-,-,.,.,.,.,.,.,
CC(=O)Nc1ccc(SC[C@H](Cc2ccccc2)N2CC[C@@H](C(C)(C)C)CCC2=O)cc1,12,-,-,-,-,36,.,.,-,-,22,15,
COc1ccc(NC(=O)c2ccc(-c3ccc(C)c4ccccc34)o2)cc1,-,-,-,-,-,-,.,.,.,.,.,.,
Cn1c(CC(=O)Nc2ccccc2)nnc1SCC(=O)NC1CCCC1,-,-,-,-,-,-,.,.,.,.,.,.,
O=C(CSc1nc2ccccc2[nH]1)Nc1nc(-c2cccc(Br)c2)cs1,23,58,-,65,-,50,43,21,23,-,40,24,
COC(=O)C1=C(C)N(C)C(C)=C(C(=O)OC)C1c1ccc(C(=O)OC)cc1,-,-,-,-,-,-,.,.,.,.,.,.,
C/C(=N\N=C(/N)SC1CC(=O)N(c2cccc(Cl)c2)C1=O)c1cccs1 (stereo not given),-,54,.,-,-,27,73,29,-,-,.,.,dCAG dye DR=-
Cn1c2c(c(=O)n(C)c1=O)C(C(F)(F)F)(C(F)(F)F)N=C(c1ccccc1Cl)N2,-,-,-,-,-,-,.,.,.,.,.,.,
O=C(NC1CCC(O)CC1)c1ccc(-c2ccc(Cl)cc2)o1 (stereo not given),-,-,-,-,-,-,.,.,.,.,.,.,
Cc1cc(C)c(Nc2cc(S(=O)(=O)O)c(N)c3c2C(=O)c2ccccc2C3=O)c(C)c1,8.7,94,547,-,-,23,93,79,-,-,36,17,
O=C(COC(=O)c1cccc(S(=O)(=O)N2CCCCC2)c1)NCc1ccccc1,-,-,-,.,-,-,.,.,.,.,.,.,
Cc1ccc(NC(=O)Nc2ccc3c(c2)CCC3)cc1C,-,-,-,-,-,-,.,.,.,.,.,.,
COc1cc([N+](=O)[O-])cc(/C=N/NC(=O)C(C)Nc2ccccc2C)c1O (stereo not given),10.0,36,-,-,-,26,-,10,-,-,24,12,
SMILES,ADAM17 inh,rCAG binder,NR3A LBD binder,AHR activator,proKLK7 act,ADAM10 inh,rCAG bind conf,DNA CAG counter,ADAM10 confirm,ADAM17 counter,ADAM10 ctr,ADAM17 confirm,others
N#C/C(=N\Nc1cccc(Cl)c1)C(=O)c1ccccc1,-,73,-,-,-,20,44,11,-,-,.,.,
COc1cc(S(=O)(=O)N2CCOCC2)ccc1NC(=O)COC(=O)c1cc(OC)c(OC)c(OC)c1,-,-,-,-,-,-,.,.,.,.,.,.,
CC(=O)Nc1c(-c2ccc(C)cc2)nc2ncccn12,-,-,.,.,-,-,.,.,.,.,.,.,
COc1ccccc1CNC(=O)N(CCc1c(C)[nH]c2ccccc12)Cc1cccs1,-,-,.,.,-,-,.,.,.,.,.,.,
Cc1cc(C)c2c(N)c(C(=O)Nc3c(C)n(C)n(-c4ccccc4)c3=O)sc2n1,-,-,-,-,-,-,.,.,.,.,.,.,
O=[N+]([O-])c1cc(Cl)cc(/C=N/NC(=S)Nc2ccc(S(=O)(=O)N3CCOCC3)cc2)c1O,17,98,-,-,-,35,88,63,-,-,29,18,
COc1ccc(NC(=O)Nc2cnccn2)cc1OC,-,-,-,-,-,-,.,.,.,.,.,.,
NNC(=O)c1cccc(COc2ccccc2Br)c1,-,-,-,-,-,24,.,.,-,-,.,.,
